Compound activity from PubChem.
Sampled rows, rich in hits. Any-hit rate of the full collection: about 28%.
Mac1 fbg inh = blocks human CD11b/CD18 adhesion to fibrinogen; AID 1497; K562 CD11b/CD18 adhesion to fibrinogen, ATPlite luminescence; Mn2+ added to activate the integrin; P05107+P11215; 93,000 tested, 0.54% active; inhibition, % at 10 µM;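 active = primary inhibition of 50% or more at 10 µM, then 40% or more on retest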
Target sequence (P05107 whole entry, looked up, other chains not shown): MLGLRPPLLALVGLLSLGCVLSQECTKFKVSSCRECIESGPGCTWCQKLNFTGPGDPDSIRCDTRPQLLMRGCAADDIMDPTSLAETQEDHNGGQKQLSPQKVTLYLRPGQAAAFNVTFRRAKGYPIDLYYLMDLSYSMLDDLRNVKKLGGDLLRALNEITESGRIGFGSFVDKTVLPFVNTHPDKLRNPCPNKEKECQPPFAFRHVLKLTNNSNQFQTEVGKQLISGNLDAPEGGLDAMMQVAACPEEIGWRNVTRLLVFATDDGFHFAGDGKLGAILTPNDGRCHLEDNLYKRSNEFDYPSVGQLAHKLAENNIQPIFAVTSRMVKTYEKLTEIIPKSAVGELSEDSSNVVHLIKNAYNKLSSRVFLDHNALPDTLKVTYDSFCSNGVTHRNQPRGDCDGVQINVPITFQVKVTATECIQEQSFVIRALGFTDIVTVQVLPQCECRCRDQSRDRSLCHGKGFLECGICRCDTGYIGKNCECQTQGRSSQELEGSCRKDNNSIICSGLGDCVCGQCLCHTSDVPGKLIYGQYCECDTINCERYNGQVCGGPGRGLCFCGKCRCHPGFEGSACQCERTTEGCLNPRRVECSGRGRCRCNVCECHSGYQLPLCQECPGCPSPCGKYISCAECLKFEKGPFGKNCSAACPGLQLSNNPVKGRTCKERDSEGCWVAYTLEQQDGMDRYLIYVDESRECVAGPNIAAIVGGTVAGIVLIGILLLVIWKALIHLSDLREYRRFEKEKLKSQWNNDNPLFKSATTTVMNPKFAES
CYP2C9 act = activators of human CYP2C9; recombinant CYP2C9, luciferin-H conversion, luminescence; stronger effect = higher value; factor 1 = untreated enzyme, 0 = blocked; 96,000 tested, 1.4% active; activation factor at 5 µM; P11712;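 active = activation factor of 2 or more for CYP2C9 at a 5 µM dose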;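 also: 0 = sulfaphenazole-blocked wells and 1 = vehicle-only wells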
CYP2C19 activ = increases human CYP2C19 enzyme activity | 96,000 tested, under 10 active | recombinant CYP2C19, luciferin-H EGE luminescence; stronger effect = higher value; 0 = fully inhibited enzyme, 1 = untreated enzyme | AID 1025 | activation factor at 5 µM;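 active = activation factor of at least 2 at 5 µM in the primary screen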;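 also: 0 = wells with 2.5 mM tranylcypromine and 1 = vehicle-only wells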
CYP2C9 inh = blocks human cytochrome P450 2C9 | P11712 | CYP2C9 Supersomes, luciferin-H conversion, luminescence | inhibition, % at 5 µM | 96,000 tested, 20% active;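 active = blocking of liver enzyme CYP2C9 beyond about 50% at 5 µM, limit read from the data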
CYP2C19 inhib = inhibitors of human CYP2C19. P33261. CYP2C19 Supersomes, luciferin-H EGE luminescence, 30 min. inhibition, % at 5 µM. 96,000 tested, 21% active;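 active = CYP2C19 inhibition above a set limit at 5 µM in the primary screen, cut at about 50% in these data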;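 also: plate controls were negative control wells for no effect and 2.5 mM tranylcypromine positive control for full effect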
Mac1 fbg enh = enhancers of human CD11b/CD18 binding to fibrinogen | 93,000 tested, 0.07% active | activation, % at 10 µM | K562 CD11b/CD18 adhesion to fibrinogen, ATPlite luminescence | P05107+P11215;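 active = 10 µM primary screen giving 50% or more activity, confirmed by 40% or more on retest at that dose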
Active calls of the source: *; / = no result given.

SMILES	Mac1 fbg inh	CYP2C9 act	CYP2C19 activ	CYP2C9 inh	CYP2C19 inhib	Mac1 fbg enh
Cc1ccccc1OCCN1C(=O)NC2(CCc3ccccc32)C1=O (stereo unspecified)	/	2*	0.7	-95	35	/
O=C(c1cc2ccccn2n1)N1CCN(c2ccccn2)CC1	2	0.8	0.5	18	55*	-3
CCCCn1c(SCC(=O)Nc2cc(C)on2)nc2ccsc2c1=O	1	0.9	1.1	9	-11	0
Cc1cc(C)c(NC(=O)c2ccc(CNS(=O)(=O)c3cc(C(F)(F)F)ccc3Cl)cc2)c(C)c1	0	/	/	/	/	-1
Cc1ccccc1C1C(C#N)=C2N=C(N)c3c(sc4c3CCCCC4)N2C2=C1C(=O)CCC2 (stereo unspecified)	-4	0.6	0.9	36	14	4
Cc1csc(NC(=O)c2sc3nc(-c4cccs4)ccc3c2N)n1	-8	0.2	0.4	81*	59*	0
COc1ccc(OC)c(NC(=O)Nc2cccc(Cn3cccn3)c2)c1	0	0.2	0.3	83*	74*	5
Cc1ccc(CONC(=O)/N=C/N(C)C)cc1	/	0.9	0.8	12	16	/
O=C(/C=C/c1c(Cl)cccc1Cl)NCCc1ccccc1	5	2.7*	0.8	-167	20	3
O=C(OCC(=O)N1CCCc2ccccc21)c1ccc(Br)o1	6	0.5	0.1	51*	85*	5
CCOC(=O)CSc1nc2ccc(S(=O)(=O)N3CCOCC3)cc2[nH]1	-6	0.8	0.9	21	6	4
CC(C)CCNC(=O)c1sc2ccc(S(=O)(=O)N3CCCCC3)cc2c1N	44	/	/	/	/	1
COc1ccc(-c2nnc3n2C(C)(C)Cc2cc(OC)c(OC)cc2-3)cc1	-10	1.6	0.9	-63	13	1
O=C(CN(c1ccccc1)S(=O)(=O)c1ccccc1)Nc1ccccc1C(=O)NCc1ccco1	-9	/	/	/	/	-2
CN(C)c1ccc(N2CN=C3SCC(=O)N3C2)cc1	/	0.9	0.9	10	13	/
CCC(C)OC(=O)C1=C(C)NC(=O)CC1c1ccccc1OC (stereo unspecified)	22	0.9	0.7	14	34	2
O=C(OCc1c(Cl)cccc1Cl)c1ccncc1	5	/	/	/	/	-6
C/C(=C\C(=O)O)CC(=O)O	6	0.7	0.9	30	7	-3
COc1cc([N+](=O)[O-])cc(CN2CCCCC2)c1O	-6	0.9	1	9	0	-2
c1ccc(CN(Cc2ccco2)C(c2ccncc2)c2nnnn2C2CCCC2)cc1 (stereo unspecified)	-20	0	0	98*	98*	-2
COc1ccc(NC(=O)CCC(=O)OCc2ccc(C(=O)Oc3ccc(Cl)cc3)cc2)cc1	1	1	1	3	-4	-2
Cc1cc(C)cc(N2C(=O)CSC2c2cccs2)c1 (stereo unspecified)	6	1.2	0.4	-17	58*	0
CCCN(CCC)c1ncnc2c1cnn2-c1ccc(OC)cc1	25	0.9	0.9	8	10	5
CC1=C/C(=N\OS(=O)(=O)c2ccccc2)C(C)=CC1=O	97*	1.2	1	-19	4	-9
CCSC1=C(C#N)C(c2ccc(F)cc2)CC(=O)N1 (stereo unspecified)	-6	0.9	0.6	10	38	-1
SMILES	Mac1 fbg inh	CYP2C9 act	CYP2C19 activ	CYP2C9 inh	CYP2C19 inhib	Mac1 fbg enh
FC(F)(F)c1cccc(NC(=S)NCc2ccccc2)c1	-1	1.9	0.4	-88	63*	-9
CCCS(=O)(=O)NCCc1cc2c(OC)ccc(OC)c2[nH]c1=O	/	1.1	0.9	-12	13	/
Cc1cc(C)cc(-n2c(C)cc(C=C(C#N)C#N)c2C)c1	/	0.6	0.8	37	17	/
Cc1cc(C(=O)CN2CCCCC2)c(C)n1-c1ccc(F)cc1	3	/	/	/	/	3
CC(C)c1nc(-c2c(N)n(C)c(=O)n(C)c2=O)sc1C(=O)C(C)(C)C	0	1	0.2	-1	76*	10
CC(=O)CN1Cc2ccccc2/C1=N\C(=O)Nc1ccccc1	1	0.5	0.4	48	58*	2
Cc1cc(CSc2ccccc2)ccc1NC(=O)COc1ccccc1C	-19	/	/	/	/	0
COc1ccccc1NS(=O)(=O)c1cccc(NC(=O)c2ccc3ccccc3n2)c1	72	/	/	/	/	-6
CCC(C)NC(=O)C1CCC(=O)N(c2ccc3c(c2)OCO3)C1c1ccc(OC)cc1 (stereo unspecified)	-16	0.7	0.6	26	39	4
N#CCCCn1c(-c2ccccc2)noc1=O	-2	1.2	0.8	-18	22	-4
O=C(CN1C(=O)CSc2ccccc21)Nc1ccccc1C(=O)N1CCOCC1	-12	0.9	0.9	6	8	-3
Cc1cc(C)n2nc(SCC(=O)c3cc(C)n(-c4cc(C)on4)c3C)nc2n1	52	0.9	0.7	10	34	-3
CCOC(=O)N1CCN(Cc2nc3c(c(=O)n(C)c(=O)n3C)n2Cc2cccc(C)c2)CC1	15	0.3	0.1	67*	86*	-2
Cc1cc(C)nc(SCc2nnc(SCC(=O)Nc3cc(C(F)(F)F)ccc3Cl)o2)n1	9	2*	0.2	-105	80*	9
COc1ccc(NS(=O)(=O)c2c(C)cc(C)cc2C)cc1	11	0.1	0.1	93*	88*	2
CCc1c(C(=O)N2CCN(c3ccccc3F)CC2)[nH]c(C)c1C(C)=O	3	0.8	0.6	21	43	-6
Cc1ccc(N2C(=O)c3ccccc3C2Nc2ccccc2)nc1 (stereo unspecified)	-2	1	0.8	3	22	5
Nc1ccc(C(=O)OCCCc2nc3ccccc3[nH]2)cc1	6	0.8	0.5	19	51*	-3
O=S1(=O)C=C(SCc2cccc(Cl)c2)Nc2ccccc21	/	0.3	0.1	74*	86*	/
Cc1cc(C(=O)CSc2n[nH]c(N)n2)c(C)n1-c1ccccc1	3	0.4	0.1	58*	87*	-2
O=C(Cc1cccs1)Nc1nnc(-c2ccncc2)s1	-1	0	0	96*	98*	2
O=C(COC(=O)c1ccc(Br)o1)NCc1cccs1	-13	0.8	0.3	20	67*	3
CCCn1nc(C(=O)Nc2ccc(S(=O)(=O)Nc3nccs3)cc2)c2ccccc2c1=O	13	0.4	0.9	60*	5	0
COc1ccc(CNC(C)C2COc3ccccc3O2)c(OC)c1 (stereo unspecified)	6	0.9	0.1	13	87*	1
